For nine compounds, Potency and outcome results are on record in PubChem BioAssay (Tox21).

Inconclusive results are not listed. Where a structure was tested more than once in an assay, its records may differ in their call. Calls of active or inactive are those of the source. Unless noted, calls come from the whole dose curve; as a rule, active = well fitted curve in the direction sought with a large enough effect in the repeat runs; inconclusive = weak or mixed curves; inactive = no such curve, though single readings can be large; an effect the other way counts as inactive or inconclusive.

Experiment [1] can be described thus: qHTS assay to identify small molecule agonists of the vitamin D receptor (VDR) signaling pathway - cell viability counter screen (AID 743224). Note: nearly all actives have a fitted effect of over 50% in size. Note: potency is the fitted concentration of half-maximal effect. In a few lines:
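Cells: VDR-bla, 2,000/well, settled 4 h. Treatment: compounds in DMSO, 16 h, 37C/5% CO2. Readout: CellTiter-Glo luminescence after 30 min RT.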
For orientation: In qHTS, concentration-response curves come from the screen itself.

A short description of experiment [2]: qHTS assay to identify small molecule antagonists of the vitamin D receptor (VDR) signaling pathway - cell viability counter screen (AID 743225). Note: nearly all actives have a fitted effect of over 50% in size. A digest of the protocol: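 Compounds were pinned onto VDR-bla HEK 293T cells together with 1-alpha,25-dihydroxyvitamin D3 at 3 nM final. After 16 h at 37C and 5% CO2 plus the reporter readout, cell viability was measured by CellTiter-Glo luminescence (30 min, room temperature).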

The nature of experiment [3]: qHTS assay to identify small molecule agonists of the NFkB signaling pathway (AID 1159509; active = well fitted curve in the direction sought with a large enough effect in the signal ratio in the repeat runs, not every such curve was filed as active; the % refers to the signal ratio; note: series mostly up to about 61 µM). A digest of the protocol: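 Readout: FRET fluorescence, 405 nm excitation, 460/530 nm emission; beta-lactamase expression disrupts FRET. Cells: ME-180 stably carrying NF-kB-driven bla reporter. Compound exposure 5 hr, 37 C, 5% CO2.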
Experiment [4] in a line: qHTS assay to identify small molecule agonists of the NFkB signaling pathway - cell viability counter screen (AID 1159515; calls by dose curve; note: nearly all actives have a fitted effect of over 55% in size; note: potency is the fitted concentration of half-maximal effect). In a few lines:
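Cells are seeded (2,000 NFkB-bla ME-180 per well), rested overnight, and dosed with DMSO-dissolved compounds for 5 hr at 37 C. Viability is then read by CellTiter-Glo luminescence after 30 min at room temperature.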

Experiment [5] is described as follows: qHTS assay to identify small molecule agonists of the endoplasmic reticulum stress response signaling pathway (AID 1159516; active = well fitted activation curve with a large enough effect in the signal ratio in the repeat runs, not every such curve was filed as active; the % refers to the signal ratio). In a few lines: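 Cells are seeded at 1,500 per well and incubated overnight. Compounds in DMSO are added for 5 hr at 37 C, then beta-lactamase FRET substrate for 2 hr at room temperature, and fluorescence at 460 and 530 nm is measured.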

Experiment [6] can be described thus: qHTS assay to identify small molecule agonists of the endoplasmic reticulum stress response signaling pathway - cell viability counter screen (AID 1159517; calls by dose curve;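 note: HeLa cells carrying an ER stress response element beta-lactamase reporter; series mostly up to about 61 µM; nearly all actives have a fitted effect of over 50% in size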). A digest of the protocol:
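Cytotoxicity of test compounds toward ESRE-bla HeLa cells was assessed after 5 hr exposure. The luminescent CellTiter-Glo signal was measured 30 min after reagent addition.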

Experiment [7] is described as follows: qHTS assay to identify small molecule antagonists of the retinoid-related orphan receptor gamma (ROR-gamma) signaling pathway - cell viability counter screen (AID 1159520). Note: nearly all actives have a fitted effect of over 50% in size. A digest of the protocol: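 Tet-on ROR gamma CHO cells (1,000/well) were plated 4 hr, given compounds in DMSO for 2 hr at 37 C, then induced with 1 uM final doxycycline for 16 hr. Viability was read as ATP by CellTiter-Glo luminescence after 30 min.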

Experiment [8] concerns the target Nuclear receptor ROR-gamma (Homo sapiens) (UniProt P51449). Put plainly: qHTS assay to identify small molecule antagonists of the retinoid-related orphan receptor gamma (ROR-gamma) signaling pathway (AID 1159521). In a few lines:
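Test compounds were applied to Tet-on RORγ CHO cells 2 h ahead of doxycycline hyclate (1 uM final). Luciferase reporter activity was quantified by luminescence after 16 h at 37 C and 5% CO2.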

Experiment [9] is described as follows: qHTS assay to identify small molecule agonists of the AP-1 signaling pathway - cell viability counter screen (AID 1159525; calls by dose curve; note: nearly all actives have a fitted effect of over 55% in size; note: potency is the fitted concentration of half-maximal effect). In a few lines: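 Each titration point was normalised to DMSO and tetra n-octyl ammonium bromide controls. The read was Cell Titer Glo luminescence after 30 min at RT, following 5 h compound exposure of ME-180 AP-1-bla cells at 37 °C.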

Experiment [10] can be described thus: qHTS assay to identify small molecule agonists of the AP-1 signaling pathway (AID 1159526; calls by dose curve).
The target of experiment [11] is Retinoic acid receptor RXR-alpha (Homo sapiens) (UniProt P19793). The experiment can be described thus: qHTS assay to identify small molecule agonists of the RXR signaling pathway (AID 1159527; calls by dose curve; note: nearly all actives have a fitted effect of over 35% in size). In a few lines:
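Using 9-cis retinoic acid as the reference agonist, chemicals were tested in HEK 293T cells […] for 16 hr; substrate loading lasted 2 hr at room temperature.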

The nature of experiment [12]: qHTS assay to identify small molecule agonists of the RXR signaling pathway - cell viability counter screen (AID 1159529). Note: nearly all actives have a fitted effect of over 50% in size. Note: potency is the fitted concentration of half-maximal effect. A digest of the protocol: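 Compounds dissolved in DMSO were pinned onto HEK 293T cells carrying a beta-lactamase reporter under RXR-alpha control and incubated 16 hr. Cytotoxicity was then quantified by CellTiter-Glo luminescence.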
The nature of experiment [13]: qHTS assay to identify small molecule antagonists of the retinoid acid receptor (RAR) signaling pathway - cell viability counter screen (AID 1159551). Note: nearly all actives have a fitted effect of over 35% in size. A digest of the protocol: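 Cells (C3RL4) are plated, incubated overnight, dosed with compound in DMSO, then given retinol at 1 uM final. After 6 h at 37 C, CellTiter-Glo is added and luminescence read following 30 min at room temperature.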

The nature of experiment [14]: qHTS assay to identify small molecule antagonists of the retinoic acid receptor (RAR) signaling pathway (AID 1159552; note: nearly all actives have a fitted effect of over 50% in size). In a few lines: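 Test chemicals and DMSO controls were pin-transferred onto C3RL4 cells a day after seeding; retinol (1 uM final) followed at once. Luminescent reporter output was quantified after 6 hr of co-incubation and 30 min with detection reagent.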

Experiment [15] can be described thus: qHTS assay to identify small molecule antagonists of the estrogen related receptor (ERR) signaling pathway - cell viability counter screen (AID 1224818). Note: series mostly up to about 46 µM. A digest of the protocol: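 ERR cells, 2,000/well; 6 h settle at 37 C/5% CO2; compound pin transfer (DMSO); 17.5 h at 37 C; CellTiter-Fluor, 30 min, fluorescence read.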
Experiment [16] in a line: qHTS assay to identify small molecule antagonists of the estrogen related receptor signaling pathway with the pleiotropic PPARgamma coactivator (PGC) cell viability counter screen (AID 1224822; note: series mostly up to about 46 µM). A digest of the protocol: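 Multiplexed viability counter screen run in PGC/ERR cells treated with compounds for 17.5 h at 37 C; live-cell protease signal measured by CellTiter-Fluor fluorescence.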

The nature of experiment [17]: qHTS assay to identify small molecule agonists of the retinoic acid receptor (RAR) signaling pathway (AID 1159553). Note: potency is the fitted concentration of half-maximal effect. A digest of the protocol:
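Seed C3RL4 reporter cells at 1,000 per well and incubate overnight at 37 C. Add compounds in DMSO, incubate 6 hr. Add luciferase reagent, wait 30 min at room temperature, read luminescence.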

Retinoic acid receptor RXR-alpha (Homo sapiens), sequence (P19793 whole entry, looked up): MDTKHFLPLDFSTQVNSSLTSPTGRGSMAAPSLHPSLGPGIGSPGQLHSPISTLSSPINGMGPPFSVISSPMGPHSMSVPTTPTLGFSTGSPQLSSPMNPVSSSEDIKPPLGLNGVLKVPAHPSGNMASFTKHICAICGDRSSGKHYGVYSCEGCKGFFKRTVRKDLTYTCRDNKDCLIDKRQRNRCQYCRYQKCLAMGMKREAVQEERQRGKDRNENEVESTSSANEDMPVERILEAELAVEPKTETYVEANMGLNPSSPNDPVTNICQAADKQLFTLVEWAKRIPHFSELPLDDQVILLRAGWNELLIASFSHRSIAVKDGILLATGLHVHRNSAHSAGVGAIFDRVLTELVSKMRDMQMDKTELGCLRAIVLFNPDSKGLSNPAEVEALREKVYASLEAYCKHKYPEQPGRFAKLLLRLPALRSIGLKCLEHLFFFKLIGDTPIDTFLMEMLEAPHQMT

With `C[C@]12CCC(=O)C=C1CC[C@@H]1[C@@H]2C(=O)C[C@@]2(C)[C@H]1CC[C@]2(O)C(=O)CO`, in experiment [1], the Potency is 24.5 µM (active) and inactive. In addition, the Potency result in [2], in [4], in [5], in experiment [6], in [7] and in [8] was “inactive” in each case. Also, the Potency result in experiment [9], in experiment [11], in [12], in [13], in [14] and in [15] was “inactive” each time. In addition, in experiment [16], the Potency entry was “inactive”. Further, the result in experiment [3] and in experiment [10] was inactive.
As for `COC(=O)c1ccccc1`, the Potency entry in [1], in [4], in experiment [5], in experiment [6], in experiment [7] and in experiment [8] was “inactive” each time. The Potency result in experiment [9], in experiment [11], in [12] and in experiment [13] was “inactive” throughout. Also, the call in experiment [3] and in experiment [10] was inactive.
On to `Clc1nc(Cl)c(Cl)c(Cl)c1Cl`, for which the Potency result in experiment [1], in experiment [4], in experiment [5], in experiment [6], in [7] and in experiment [8] was “inactive” in each case. Moreover, the Potency result in experiment [9], in [11], in [12], in experiment [13] and in experiment [14] was “inactive” throughout. For the same compound, the outcome in experiment [3] and in [10] was inactive.
In the case of `C=C(C)C(=O)OCCOC(=O)C(=C)C`, the Potency result in experiment [1], in experiment [4], in [5], in experiment [6], in experiment [7] and in [8] was “inactive” each time. The Potency result in experiment [9], in experiment [11], in [12], in [13], in [14] and in experiment [17] was “inactive” in each case. In addition, the compound was called inactive in experiment [3] and in experiment [10].
On to `CCCCOCCOCCO`, for which the Potency entry in experiment [1], in [2], in experiment [4], in experiment [5], in experiment [6] and in experiment [7] was “inactive” each time. Also, the Potency result in experiment [8], in experiment [9], in [11], in [12], in experiment [13] and in [14] was “inactive” throughout. The result in experiment [3] and in experiment [10] was inactive.
With `OC[C@H]1O[C@@H]2O[C@H]3[C@H](O)[C@@H](O)[C@@H](O[C@H]4[C@H](O)[C@@H](O)[C@@H](O[C@H]5[C@H](O)[C@@H](O)[C@@H](O[C@H]6[C@H](O)[C@@H](O)[C@@H](O[C@H]7[C@H](O)[C@@H](O)[C@@H](O[C@H]8[C@H](O)[C@@H](O)[C@@H](O[C@H]1[C@H](O)[C@H]2O)O[C@@H]8CO)O[C@@H]7CO)O[C@@H]6CO)O[C@@H]5CO)O[C@@H]4CO)O[C@@H]3CO`, the Potency result in [1], in experiment [4], in experiment [5], in experiment [6], in experiment [7] and in experiment [8] was “inactive” each time. For the same compound, the Potency entry in [9], in experiment [11], in experiment [13] and in experiment [14] was “inactive” each time. In addition, the call in [3] and in experiment [10] was inactive. Also, in [12], the Potency is 21.9 µM (active) and inactive.
As for `CC(C)Oc1ccc2c(=O)c(-c3ccccc3)coc2c1`, the Potency entry in [1], in experiment [2], in experiment [4], in experiment [5], in [6] and in experiment [7] was “inactive” each time. Also, the Potency entry in [8], in experiment [9], in experiment [11], in experiment [12], in experiment [13] and in [14] was “inactive” throughout. For the same compound, the call in experiment [3] and in experiment [10] was inactive. Moreover, the Potency in experiment [17] is 0.335 µM (active).
With `Brc1cc(Oc2cc(Br)c(Br)c(Br)c2Br)c(Br)c(Br)c1Br`, the Potency entry in experiment [1], in experiment [2], in [5], in [6], in experiment [7] and in experiment [8] was “inactive” each time. The Potency result in [11], in [13] and in experiment [14] was “inactive” throughout. The compound was called inactive in experiment [3] and in [10]. Moreover, the Potency in experiment [4] was 1.56 µM (active) and inactive; in [9], 55.2 µM (active) and inactive; in [12], 1.39 µM (active) and inactive.
`CC(C)OB(OC(C)C)OC(C)C`: the Potency entry in experiment [1], in experiment [2], in [4], in experiment [5], in [6] and in [7] was “inactive” throughout. Moreover, the Potency result in experiment [8], in [9], in [11], in [12] and in experiment [13] was “inactive” throughout. For the same compound, the outcome in experiment [3] and in experiment [10] was inactive.
